Measurements published in PubChem BioAssay (NCI).
This is part of a sample that, as a whole, favours compounds with a hit. Of some 83,000 tested, about 20% had one in any assay.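 Interpretation: 100, growth as untreated; towards 0, rising growth inhibition; 0, no net growth; 0 to -100, cell death. Compounds scoring below 10 were considered active.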 Calls of active or inactive are those of the source.

How the values were obtained:
Test in all cases: NCI-60 one-dose screen, 48 h (100 = growth as untreated, 0 = no growth, -100 = all killed)
SR leukemia = conditions: 10 µM unless noted
RPMI-8226 leukemia = conditions: 10 µM unless noted
OVCAR-8 ovarian = conditions: 10 µM unless noted
OVCAR-5 ovarian = conditions: 10 µM unless noted
OVCAR-4 ovarian = conditions: 10 µM
SK-OV-3 ovarian = conditions: 10 µM unless noted
IGROV1 ovarian = conditions: 10 µM unless noted
OVCAR-3 ovarian = conditions: 10 µM unless noted
T-47D breast = conditions: 10 µM unless noted
MDA-MB-435 melanoma = conditions: 10 µM unless noted
SW-620 colon = conditions: 10 µM unless noted
MCF7 breast = conditions: 10 µM unless noted
HCT-116 colon = conditions: 10 µM unless noted
HCC-2998 colon = conditions: 10 µM unless noted
KM12 colon = conditions: 10 µM unless noted
HS 578T breast = conditions: 10 µM unless noted
NCI/ADR-RES ovarian = conditions: 10 µM unless noted
BT-549 breast = conditions: 10 µM unless noted

Measured: growth

O=[N+]([O-])c1cc(CCl)ccc1OCCBr
inactive: SR leukemia 102% | RPMI-8226 leukemia 93.5% | OVCAR-8 ovarian 101% | OVCAR-5 ovarian 108% | OVCAR-4 ovarian 97% | SK-OV-3 ovarian 102% | IGROV1 ovarian 107% | OVCAR-3 ovarian 105% | T-47D breast 88.3% | MDA-MB-435 melanoma 104% | SW-620 colon 106% | MCF7 breast 89.7% | HCT-116 colon 93.9% | HCC-2998 colon 104% | KM12 colon 113%

c1ccc2c(c1)CN(CCCN1CCOCC1)C2
inactive: SR leukemia 97.8% | RPMI-8226 leukemia 95.5% | OVCAR-8 ovarian 102% | OVCAR-5 ovarian 99.1% | OVCAR-4 ovarian 102% | SK-OV-3 ovarian 102% | IGROV1 ovarian 101% | HS 578T breast 109% | NCI/ADR-RES ovarian 98.7% | T-47D breast 101% | BT-549 breast 121% | MDA-MB-435 melanoma 98.2% | SW-620 colon 107% | MCF7 breast 94.6% | HCT-116 colon 97.9% | HCC-2998 colon 98.6% | KM12 colon 102%

CCCCCN(CCCCC)CCCCCCCCN1CCCc2ccccc21
inactive: SR leukemia 21.5% | RPMI-8226 leukemia 84.1% | OVCAR-8 ovarian 89.1% | OVCAR-5 ovarian 107% | OVCAR-4 ovarian 95.9% | SK-OV-3 ovarian 106% | IGROV1 ovarian 76.4% | OVCAR-3 ovarian 72.1% | NCI/ADR-RES ovarian 92.2% | T-47D breast 108% | BT-549 breast 88.6% | MDA-MB-435 melanoma 87.9% | SW-620 colon 82.8% | MCF7 breast 101% | HCT-116 colon 64.8% | HCC-2998 colon 74.8% | KM12 colon 73.4%

CCOC(=O)C1=C(C(=O)c2ccc(Br)cc2)C(c2ccc(Br)cc2)NC(=S)N1 (stereo not given)
inactive: SR leukemia 108% | RPMI-8226 leukemia 111% | OVCAR-8 ovarian 97.8% | OVCAR-5 ovarian 108% | OVCAR-4 ovarian 107% | SK-OV-3 ovarian 110% | IGROV1 ovarian 92% | OVCAR-3 ovarian 105% | T-47D breast 94.5% | BT-549 breast 101% | MDA-MB-435 melanoma 107% | SW-620 colon 101% | MCF7 breast 102% | HCT-116 colon 89.8% | HCC-2998 colon 106% | KM12 colon 97.5%

O=C1/C(=C/c2ccc(OCc3ccccc3)cc2)Oc2cc(OCCN3CCCCC3)ccc21
inactive: SR leukemia 13.3% | RPMI-8226 leukemia 54% | OVCAR-8 ovarian 89.8% | OVCAR-5 ovarian 88.8% | OVCAR-4 ovarian 61.2% | SK-OV-3 ovarian 104% | IGROV1 ovarian 87% | OVCAR-3 ovarian 88.1% | NCI/ADR-RES ovarian 79.2% | T-47D breast 63.4% | BT-549 breast 85.3% | MDA-MB-435 melanoma 54.7% | SW-620 colon 71.1% | MCF7 breast 65.2% | HCT-116 colon 52.3% | HCC-2998 colon 90.5% | KM12 colon 82.3%

C=C1C(=O)O[C@H]2[C@H]1CC/C(COC(=O)NCc1ccc(Cn3c(=O)sn(-c4ccc(Cl)cc4)c3=O)cc1)=C\CC[C@@]1(C)O[C@@H]21
inactive: SR leukemia 72.3% | OVCAR-8 ovarian 84% | OVCAR-5 ovarian 93.2% | OVCAR-4 ovarian 54.2% | SK-OV-3 ovarian 107% | IGROV1 ovarian 54.4% | HS 578T breast 106% | NCI/ADR-RES ovarian 102% | T-47D breast 47.5% | BT-549 breast 66.1% | MDA-MB-435 melanoma 82.9% | MCF7 breast 33.1% | HCT-116 colon 22.1% | HCC-2998 colon 107%
active: RPMI-8226 leukemia 4.32% | SW-620 colon 6.67%

O=C(OCc1ccc2c(Cl)cc(Cl)c(O)c2n1)N1CCN(C(=O)c2cc3cc(F)ccc3[nH]2)CC1
inactive: SR leukemia 16.7% | RPMI-8226 leukemia 21.4% | OVCAR-5 ovarian 40.7% | OVCAR-4 ovarian 40% | SK-OV-3 ovarian 19.3% | IGROV1 ovarian 11.2% | T-47D breast 62.2% | SW-620 colon 16.9% | MCF7 breast 14.5% | HCC-2998 colon 22.6%
active: OVCAR-8 ovarian 7.64% | OVCAR-3 ovarian -44.1% | MDA-MB-435 melanoma -54.5% | HCT-116 colon 5.58% | KM12 colon -15.2%

CC1(C)S[C@@H]2[C@H](NC(=O)[C@H](C(=O)O)c3cccs3)C(=O)N2[C@H]1C(=O)O
inactive: SR leukemia 102% | RPMI-8226 leukemia 117% | OVCAR-8 ovarian 98.7% | OVCAR-5 ovarian 100% | OVCAR-4 ovarian 112% | SK-OV-3 ovarian 105% | IGROV1 ovarian 109% | OVCAR-3 ovarian 111% | NCI/ADR-RES ovarian 102% | T-47D breast 102% | BT-549 breast 96.2% | MDA-MB-435 melanoma 106% | MCF7 breast 110% | HCT-116 colon 108% | HCC-2998 colon 103% | KM12 colon 106%

O=C1CC(C(F)(F)F)Cc2nc3ccc(Br)cc3cc21 (stereo not given)
inactive: SR leukemia 75.2% | RPMI-8226 leukemia 77.5% | OVCAR-8 ovarian 95.7% | OVCAR-5 ovarian 87.2% | OVCAR-4 ovarian 74.6% | SK-OV-3 ovarian 85.7% | IGROV1 ovarian 73.4% | OVCAR-3 ovarian 94.2% | NCI/ADR-RES ovarian 95.1% | T-47D breast 62.9% | BT-549 breast 96.3% | MDA-MB-435 melanoma 94.4% | SW-620 colon 92.4% | MCF7 breast 74.3% | HCT-116 colon 73.9% | HCC-2998 colon 109% | KM12 colon 64.4%

COc1cc2c(cc1OCCCN1CCN(CCCOc3cc4c(cc3OC)C(=O)N3C[C@H](F)C[C@H]3C=N4)CC1)N=C[C@@H]1C[C@@H](F)CN1C2=O
inactive: OVCAR-8 ovarian 24.4% | SK-OV-3 ovarian 36.1% | IGROV1 ovarian 12.4% | NCI/ADR-RES ovarian 63.6% | T-47D breast 13.4%
active: SR leukemia -23.4% | RPMI-8226 leukemia -3.68% | OVCAR-5 ovarian 9.91% | OVCAR-4 ovarian 1.26% | OVCAR-3 ovarian 5.75% | BT-549 breast -68.5% | MDA-MB-435 melanoma -24.9% | SW-620 colon -19.1% | MCF7 breast 6.75% | HCT-116 colon 8.44% | HCC-2998 colon -13.1% | KM12 colon -20%

N#Cc1c(N2CCOCC2)nc(=S)[nH]c1-c1ccco1
inactive: SR leukemia 17.8% | RPMI-8226 leukemia 43% | OVCAR-8 ovarian 80.3% | OVCAR-5 ovarian 69% | OVCAR-4 ovarian 66.2% | SK-OV-3 ovarian 55% | IGROV1 ovarian 20.7% | OVCAR-3 ovarian 64.7% | T-47D breast 18.9% | BT-549 breast 60.4% | MDA-MB-435 melanoma 86.3% | SW-620 colon 83.8% | MCF7 breast 26.7% | HCT-116 colon 82.4% | KM12 colon 65.3%
active: HCC-2998 colon -21%

O=C1CC(c2ccccc2)Cc2nc3ccc(Cl)cc3cc21 (stereo not given)
active: OVCAR-3 ovarian -29.1% | NCI/ADR-RES ovarian 7.96% | BT-549 breast 4.62% | MDA-MB-435 melanoma -38.6% | HCT-116 colon 5.45% | HCC-2998 colon 5.28% | KM12 colon 1.73%
inactive: SR leukemia 13% | RPMI-8226 leukemia 29.7% | OVCAR-8 ovarian 22.4% | OVCAR-5 ovarian 26.4% | OVCAR-4 ovarian 48.7% | SK-OV-3 ovarian 47.2% | IGROV1 ovarian 16.5% | T-47D breast 75.5% | SW-620 colon 23% | MCF7 breast 54%

CCN(CC)CCCCCCNc1cccc2cc(Br)cnc12
inactive: SR leukemia 28.4% | RPMI-8226 leukemia 68% | OVCAR-8 ovarian 80.2% | OVCAR-5 ovarian 117% | OVCAR-4 ovarian 87.5% | SK-OV-3 ovarian 111% | IGROV1 ovarian 60% | OVCAR-3 ovarian 84.2% | NCI/ADR-RES ovarian 79.9% | T-47D breast 112% | BT-549 breast 80.8% | MDA-MB-435 melanoma 31.5% | SW-620 colon 56.5% | MCF7 breast 109% | HCT-116 colon 72.2% | HCC-2998 colon 88.3% | KM12 colon 65.7%

C[C@]12CCc3c(ccc4cc(O)ccc34)[C@@H]1CC[C@H]2O
inactive: SR leukemia 74.3% | RPMI-8226 leukemia 94.6% | OVCAR-8 ovarian 103% | OVCAR-5 ovarian 107% | OVCAR-4 ovarian 96.1% | SK-OV-3 ovarian 121% | IGROV1 ovarian 110% | OVCAR-3 ovarian 94.9% | NCI/ADR-RES ovarian 101% | T-47D breast 91.8% | MDA-MB-435 melanoma 80.1% | SW-620 colon 99.1% | MCF7 breast 116% | HCT-116 colon 102% | HCC-2998 colon 107% | KM12 colon 98.1%

Cc1nc(-c2ccccc2)sc1CC#N
inactive: SR leukemia 91.6% | RPMI-8226 leukemia 109% | OVCAR-8 ovarian 108% | OVCAR-5 ovarian 105% | OVCAR-4 ovarian 113% | SK-OV-3 ovarian 108% | IGROV1 ovarian 102% | OVCAR-3 ovarian 116% | NCI/ADR-RES ovarian 109% | T-47D breast 103% | BT-549 breast 113% | MDA-MB-435 melanoma 105% | SW-620 colon 103% | MCF7 breast 102% | HCT-116 colon 108% | HCC-2998 colon 109% | KM12 colon 107%

O=C1COCCN1c1ccc(NCc2cn(Cc3ccc(F)cc3)c3ccccc23)cc1
inactive: SR leukemia 94.4% | RPMI-8226 leukemia 41.7% | OVCAR-8 ovarian 70.5% | SK-OV-3 ovarian 20.3% | NCI/ADR-RES ovarian 72.1% | MDA-MB-435 melanoma 99.1% | SW-620 colon 28.1% | HCC-2998 colon 81.9% | KM12 colon 98.6%
active: OVCAR-5 ovarian -40.3% | OVCAR-4 ovarian -6.07% | IGROV1 ovarian -18.9% | OVCAR-3 ovarian 3.96% | T-47D breast -19.8% | MCF7 breast 4.76% | HCT-116 colon 6.21%

CCOC(=O)c1ccc2nc(-c3c(C)nn(-c4ccccc4)c3N3CCOCC3)[nH]c2c1
inactive: SR leukemia 74% | RPMI-8226 leukemia 84.4% | OVCAR-8 ovarian 93.4% | OVCAR-5 ovarian 103% | OVCAR-4 ovarian 87.1% | SK-OV-3 ovarian 95.3% | IGROV1 ovarian 81.4% | OVCAR-3 ovarian 93.5% | NCI/ADR-RES ovarian 95.9% | T-47D breast 73% | BT-549 breast 93.4% | MDA-MB-435 melanoma 99.4% | MCF7 breast 88.6% | HCT-116 colon 93.2% | HCC-2998 colon 95.9% | KM12 colon 96.9%

O=C(O)CSCc1nnc2n(Cc3ccccc3)c(=O)c3c4c(sc3n12)CCCC4
inactive: SR leukemia 75.6% | RPMI-8226 leukemia 76.9% | OVCAR-8 ovarian 92.6% | OVCAR-5 ovarian 94.1% | OVCAR-4 ovarian 95.6% | SK-OV-3 ovarian 106% | OVCAR-3 ovarian 107% | HS 578T breast 99.1% | NCI/ADR-RES ovarian 96.6% | T-47D breast 85% | BT-549 breast 101% | MDA-MB-435 melanoma 112% | SW-620 colon 107% | MCF7 breast 110% | HCT-116 colon 144% | HCC-2998 colon 98.1% | KM12 colon 109%
